Out of some 360,000 compounds screened, about 7,500 (2.1%) were called active. Not shown: some 20% with an inconclusive outcome. This is one part of a sample in which actives are shown more often than they occur. Calls come from the whole dose curve; as a rule, active = well fitted inhibition curve with a large enough effect; inconclusive = small, poorly fitted or top-dose-only effect, or effect the other way; inactive = flat fitted curve, though single readings scatter.
% is set by controls: 0 for no effect and ±100 for the full control effect; potency is the fitted concentration of half-maximal effect.

This assay is described as follows: Nrf2 qHTS screen for inhibitors. Note: nearly all actives have a fitted effect of over 60% in size. Conditions: A549 ARE-Fluc reporter, luciferase luminescence, 18-24 h; series mostly up to 46 µM; activity change, negative = inhibition: at the top concentration. Put shortly:
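Quantitative HTS in A549 cells stably bearing an antioxidant response element-firefly luciferase construct. Inhibition of Nrf2-driven transcription was scored by luminescence after 18-24 h of compound exposure at 37 °C.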
For the compound `O=C(NCc1ccc(F)cc1)c1ccc(Cn2c(SCc3ccc(F)cc3)nc3cccnc32)cc1`, the “activity change, negative = inhibition” value was 10.8% (inactive). Still for that read-out and setting: the value for `COc1ccccc1CNC(=O)C1CCN(S(=O)(=O)c2ccc3c(c2)CC(C)N3C(=O)C2CC2)CC1` (configuration not stated) was 8.44% (inactive); that for `CCOc1ccc(NC(=O)CN(C)C(=O)c2cccc(S(=O)(=O)N3CCCC3)c2)cc1OCC` was 6.49% (inactive). Consider `CCCN(C(=O)Cn1cc(S(=O)(=O)N2CCN(c3ccccc3F)CC2)c2ccccc2c1=O)c1cccc(C)c1`, for which the “activity change, negative = inhibition” value was 11.7% (inactive). For the compound `CN(Cc1cccnc1)C(=O)c1cc(COc2ccc3ncccc3c2)on1`, the Potency is 4.61 µM (active). On to `O=C1OC(OC(=O)c2ccccc2Br)C(N2CCOCC2)=C1Cl` (configuration not stated), for which the “activity change, negative = inhibition” value was -22.5% (inactive). Same read-out and setting: the result for `CCCCCn1c(CCNC(=O)c2ccc(F)cc2)nc2ccccc21` reads 6.85% [at 9.27 µM] (inactive). As for `C=CC[n+]1c(-c2ccc(C)cc2)csc1NNC(=O)Nc1ccccc1`, the Potency is 18.4 µM (active). In the case of `Cc1ccc2[nH]c(C)c(CCNC(=O)NC3CCCCC3)c2c1`, the Potency was 20.6 µM (active).

`CCCCn1nc(C(=O)Nc2cccc(C(=O)NC3CC3)c2)c2ccccc2c1=O`: the “activity change, negative = inhibition” value is -23.9% (inactive). In the case of `COc1ccc2c(C)c(CCC(=O)NCc3ccc(OC)c(OC)c3)c(=O)oc2c1`, the “activity change, negative = inhibition” value is 12.2% (inactive). The same measure, in the same setting: the value for `COc1ccc(CNC(=O)c2ccc(NC(=O)N3CC4CCCN4c4ccccc43)cc2)cc1` (configuration not stated) was -10.6% (inactive); that for `CN(C(=O)c1cccc(NC(=O)Cc2ccc(NC(=O)C3CCCN(C(=O)C4CC4)C3)cc2)c1)C1CC1` (configuration not stated) was -18.1% (inactive); that for `COc1ccc(Cn2c(C(=O)O)c(CNCc3cccc(OC)c3)c3ccc(C)cc32)cc1` was -21.6% (inactive). Consider `CC1CCN(C(=O)c2ccc3c(c2)NC(=O)CN3)CC1`, for which the “activity change, negative = inhibition” value was -7% (inactive).

On to `O=S1(=O)N=C(Oc2cccc(Br)c2)c2ccccc21`, for which the “activity change, negative = inhibition” value is -1.46% (inactive).

Consider `CCCCNC(=O)C(C)N(CCN(C)C)C(=O)CCCN1C(=O)NC(c2ccc(Cl)cc2)C(C(=O)OCc2ccccc2)=C1C` (configuration not stated), for which the “activity change, negative = inhibition” value is 6.22% (inactive). `Cc1ccc(C)c(N2CCN(C(c3ccccc3)c3nnc(-c4ccccc4)o3)CC2)c1` (configuration not stated): the “activity change, negative = inhibition” value is 0.91% (inactive). As to `COc1cccc2c(C)c(C(=O)O)[nH]c12`, the Potency was 20.6 µM (active). Same read-out and setting: the value for `CC(C)Cn1c(N)c(C(=O)COC(=O)CN2C(=O)C3CC=CCC3C2=O)c(=O)n(C)c1=O` (configuration not stated) was 4.61 µM (active). As to `CCc1nnc(NC(=O)C2CCCN2S(=O)(=O)c2ccccc2)s1` (configuration not stated), the “activity change, negative = inhibition” value is -12.7% (inactive).

As for `CC(=O)Nc1ccc(S(=O)(=O)NCCC(=O)N2CCN(c3ccccc3Cl)CC2)cc1`, the “activity change, negative = inhibition” value was -4.63% (inactive). With `Cc1ccc(C)c(Cn2c(C(=O)O)c(CNCc3cccs3)c3ccccc32)c1`, the “activity change, negative = inhibition” value was -15.6% (inactive). The same measure, in the same setting: the result for `COc1ccc(C(=O)CSc2nnnn2C)c(OC)c1` reads -8.69% (inactive). With `O=C1[C@@H](c2ccccc2)[C@@H](c2ccccc2)N1c1cccnc1`, the “activity change, negative = inhibition” value is -8.38% (inactive). `O=c1n(Cc2cccc(C(F)(F)F)c2)c2ccccc2c2nc(-c3ccccc3)nn12`: the “activity change, negative = inhibition” value is -0.836% (inactive). Same read-out and setting: the value for `COc1ccc2c(c1)c(N1CCCC1=O)c(C(=O)Nc1ccccc1C(F)(F)F)n2C` was 25.9% (inactive).

In the case of `C=CCNC(=O)c1ccccc1NC(=O)c1ccc(Cl)c(S(=O)(=O)Nc2cccc(C)c2C)c1`, the Potency was 9.2 µM (active). Consider `Cc1nnc2n1N=C(c1ccccc1)CS2`, for which the “activity change, negative = inhibition” value is -13.9% (inactive). Same read-out and setting: the value for `O=S(=O)(c1ccccc1)c1nc(-c2ccccc2F)oc1NCc1cccnc1` was -22% (inactive). In the case of `COc1ccc2c(c1)c(N1CCCC1=O)c(C(=O)Nc1ccc(OC)c(Cl)c1)n2C`, the “activity change, negative = inhibition” value is -35.3% (inactive).

Take `COc1ccc(NS(=O)(=O)c2ccc3oc(SCC(N)=O)nc3c2)cc1`: the Potency is 23.1 µM (active).

In the case of `O=C(N/N=C/c1ccccn1)c1ccc(S(=O)(=O)N2CCCCCC2)cc1`, the “activity change, negative = inhibition” value was -9.53% (inactive). In the case of `CC1CCCCC1NC(=O)/C(C#N)=C/C=C/c1ccccc1[N+](=O)[O-]` (configuration not stated), the Potency was 16.4 µM (active). As to `c1ccc(Cn2nnc3c(N4CCCCC4)ncnc32)cc1`, the “activity change, negative = inhibition” value was 4.62% (inactive).

For `NS(=O)(=O)c1ccc(CCNc2nc(C(F)(F)F)nc3ccccc23)cc1`, the Potency was 23.1 µM (active). As to `COc1cccc(-c2ccc(C#N)c(SCC(=O)NCCc3ccc(Cl)cc3)n2)c1`, the “activity change, negative = inhibition” value was -20.6% (inactive). For `CCOc1ccc2[nH]c3nc(SCC(=O)NC4CCCC4)nnc3c2c1`, the “activity change, negative = inhibition” value is 3.92% (inactive). The same measure, in the same setting: the value for `COc1ccccc1CNC(=O)CCn1c(=O)sc2ccccc21` was -9.65% (inactive); that for `Cc1oc2ncnc(N3CCCCC3)c2c1C(=O)N1CCN(c2cccc(Cl)c2)CC1` was 5.11% (inactive). In the case of `O=C(O)c1ccccc1/C=N/Nc1ccc(S(=O)(=O)Nc2ccc(Cl)cc2)cc1[N+](=O)[O-]`, the “activity change, negative = inhibition” value was -5.39% (inactive). As to `Cc1ccc(C(=O)NCCNC(=O)c2cnccn2)cc1`, the “activity change, negative = inhibition” value was 4.7% (inactive). Regarding `COC(=O)c1c(NC(=O)CCN2CCOCC2)sc2c1CCCC2`, the “activity change, negative = inhibition” value is 7.94% (inactive). For the compound `O=C(c1ccc(Cl)c(Cl)c1)N1CCCC1`, the “activity change, negative = inhibition” value is 5.79% (inactive). As for `Cc1cccc(CSc2nnc(Cn3c(=O)sc4ccccc43)n2C)c1`, the “activity change, negative = inhibition” value was -17.1% (inactive). Turning to `CCCCN1CC(c2nc3ccccc3n2CCCCOc2ccc(C)cc2C)CC1=O` (configuration not stated), the “activity change, negative = inhibition” value was -17.4% (inactive). Regarding `CCN(CC)C(=O)c1sc(NC(=O)c2ccco2)c(C#N)c1C`, the “activity change, negative = inhibition” value was 2.27% (inactive).

The record behind these values is PubChem BioAssay AID504444 (National Center for Advancing Translational Sciences (NCATS), 2011).
